Glioma ERSR ind: induces the endoplasmic reticulum stress response in human glioma cells; U87-MG GRP78 promoter luciferase reporter, 16 h; actives 0.02% (n = 420,000); Potency, µM, inactives show top-dose activation, most hits filed as activators; active = well fitted activation curve with a large enough effect; also: potency is read from the fitted curve at half-maximal effect; series mostly up to about 76 µM; % of control where 0% means no effect; nearly all actives have a fitted effect of over 35% in size
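Stably transfected U87-MG human glioma cells carrying a GRP78-based luminescent sensor were seeded at 1000 cells/well, pin-dosed with compounds and incubated 16 h. Luciferase reagent was then added, and end-point luminescence was read after 10 min at room temperature.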
D1 antag: antagonists of human D1 dopamine receptor. activity change, negative = inhibition, % at 10 µM. actives 3.2% (n = 360,000). HEK293 TREx D1 cells, calcium flux, dopamine EC80; stronger effect = lower value. P21728; in the data active = activity change below about -30%; also: % is scaled to controls: 0 for no effect and ±100 for the full control effect
Target sequence (P21728 whole entry, looked up): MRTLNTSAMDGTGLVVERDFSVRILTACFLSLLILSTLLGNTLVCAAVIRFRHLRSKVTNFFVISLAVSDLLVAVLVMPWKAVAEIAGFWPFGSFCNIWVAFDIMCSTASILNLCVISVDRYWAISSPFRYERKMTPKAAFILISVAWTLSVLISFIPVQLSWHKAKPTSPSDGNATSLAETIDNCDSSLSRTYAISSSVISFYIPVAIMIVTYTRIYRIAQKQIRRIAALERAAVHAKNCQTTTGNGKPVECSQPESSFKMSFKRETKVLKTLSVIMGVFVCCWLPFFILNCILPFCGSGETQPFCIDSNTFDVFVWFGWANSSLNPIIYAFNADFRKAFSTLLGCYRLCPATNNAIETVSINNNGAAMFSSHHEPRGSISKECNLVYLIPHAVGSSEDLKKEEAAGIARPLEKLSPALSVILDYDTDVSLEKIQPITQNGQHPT
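Tetracycline-induced HEK293 T-REx cells with force-coupled D1 receptor were loaded with a no-wash calcium dye. Compound was added after a 10 s baseline and read kinetically for 180 s; EC80 dopamine was then added and calcium flux followed another 180 s.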
D1 agonist: activates the human D1 dopamine receptor; activation, % at 2 µM; actives 1% (n = 360,000); HEK293 T-REx D1 cells, calcium flux, agonist mode; also: 0% is about no effect
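Agonism was scored from calcium flux recorded over 180 s (1 read/s) after pintool compound addition, following a 10-cycle baseline. Cells were inducible force-coupled HEK293 TREx D1, plated overnight at 30 C and loaded with no-wash calcium dye.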
D1 potentiator: enhances dopamine response at the human D1 receptor | P21728 | HEK293 TREx D1 cells, calcium flux, dopamine EC20 potentiation | potentiation, % at 10 µM | actives 0.036% (n = 360,000) | AID 504651; in the data active = potentiation above about 30%; also: 0% is about no effect
TRHR ag: activates the human TRH receptor | P34981 | TRHR cells, calcium flux fluo-8, FDSS agonist mode | activation, % at 2 µM | actives 0.18% (n = 360,000); also: 0% is about no effect
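In this calcium-flux screen, cells bearing human TRHR are dye-loaded with fluo-8, baselined for 10 cycles, then exposed to library compounds; positive kinetic calcium responses during the agonist phase mark hits, with TRH as control.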
TRHR enhancer: TRH receptor (human) allosteric enhancement; P34981; enhancement, % at 2 µM; actives 0.66% (n = 360,000); TRHR cells, fluo-8 calcium fluorescence, EC20 TRH enhancement; AID 493056; in the data active = enhancement above about 30%; also: 0% is about no effect
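TRHR-expressing cells loaded with fluo-8 calcium dye were read kinetically (ex 480/em 530) during compound addition, then stimulated with an EC20 of TRH (10 nM final). Enhancement of the Gq-mediated intracellular calcium response was scored.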
Starred values were filed as active, the others as inactive. Most compounds without a hit are left out; they make up all but 4% or so of the library. Rule as the data show it, unless noted: active = activation above about 30%; inactive = the rest.

Results for CS(=O)(=O)N(Cc1ccc(Cl)cc1)c1ccc(C(=O)Nc2cccnc2)cc1 ?
Glioma ERSR ind: -1%; D1 antag: -38*; D1 agonist: 16; D1 potentiator: -10; TRHR ag: 1; TRHR enhancer: 19

What do the screens show for `O=C(NC1CCC(n2cc(C(=O)NC3CC3)nn2)CC1)C(=O)c1ccccc1` (stereo not given)?
Glioma ERSR ind: -3%

What do the screens show for `CC(C)(C)n1ncc2c(=O)n(Cc3ccccc3SC(F)(F)F)cnc21`?
Glioma ERSR ind: -3%

How did COc1cc(/C=N/NC(=O)C(C)n2nnc3ccccc32)ccc1O (stereo not given) do in these assays?
Glioma ERSR ind: 1%; D1 antag: -5; D1 agonist: 0; D1 potentiator: -1; TRHR ag: -1; TRHR enhancer: 1

How did Cc1ccc(NC(=O)C2CCN(C(=O)OC(C)(C)C)CC2)cc1S(=O)(=O)N1CCCCC1 do in these assays?
Glioma ERSR ind: -4%; D1 antag: -38*; D1 agonist: 0; D1 potentiator: 1; TRHR ag: 0; TRHR enhancer: -1

What do the screens show for `CCOCCCNc1ccc(N2C(=O)CCCC2=O)cc1[N+](=O)[O-]`?
Glioma ERSR ind: -12%; D1 antag: 3; D1 agonist: 2; D1 potentiator: -2; TRHR ag: 1; TRHR enhancer: 2

How did CC(O)c1nc2ccccc2n1CCCCOc1ccccc1 (stereo not given) do in these assays?
Glioma ERSR ind: -3%; D1 antag: -5; D1 agonist: 2; D1 potentiator: -6; TRHR ag: 1; TRHR enhancer: 3

Results for C/C(=N\OCc1nc2ccccc2c(=O)n1/N=C/c1cc(C)cc([N+](=O)[O-])c1O)c1ccccc1 ?
Glioma ERSR ind: 2%; D1 antag: -33*; D1 agonist: 12; D1 potentiator: 0; TRHR ag: 0; TRHR enhancer: -1

Results for Cc1ccc2c(CC(=O)Nc3cccc(C(F)(F)F)c3)coc2c1 ?
Glioma ERSR ind: -4%; D1 antag: -14; D1 agonist: 9; D1 potentiator: -2; TRHR ag: 2; TRHR enhancer: 0

Results for COc1ccc(C(CNC(=O)c2ccc(-c3cccc(C(F)(F)F)c3)o2)N2CCOCC2)cc1 (stereo not given) ?
Glioma ERSR ind: -5%; D1 antag: 30; D1 agonist: 34*; D1 potentiator: 7; TRHR ag: 9; TRHR enhancer: 3

What do the screens show for `Cc1nn2c(CN(C(=O)COc3ccccc3)c3ccccc3)nnc2c2ccccc12`?
Glioma ERSR ind: -4%; D1 antag: 0; D1 agonist: 2; D1 potentiator: 2; TRHR ag: 2; TRHR enhancer: 40*

What do the screens show for `COC(=O)C/C=C\[C@@H](C)[C@@H](/C=N\OCC[C@@H]1C=C[C@H](OC(C)=O)[C@H](COC(C)=O)O1)OC`?
Glioma ERSR ind: -2%

Results for CC1=CC2=NC(=O)/C(=C/c3coc4ccc(Cl)cc4c3=O)C(=N)N2O1 ?
Glioma ERSR ind: 0%; D1 antag: -10; D1 agonist: 231*; D1 potentiator: 2; TRHR ag: 185*; TRHR enhancer: 28

What do the screens show for `Cc1ccc(NCc2nnc(SCC(=O)N(Cc3ccccc3)C(C)(C)C)o2)c(C)c1`?
Glioma ERSR ind: 0%; D1 antag: -45*; D1 agonist: 1; D1 potentiator: -3; TRHR ag: 0; TRHR enhancer: -3

What do the screens show for `CCOc1ccc(/C=N/OCC(=O)NC(c2ccccc2)c2ccccc2)cc1`?
Glioma ERSR ind: -2%; D1 antag: 6; D1 agonist: 33*; D1 potentiator: 3; TRHR ag: 0; TRHR enhancer: 6

What do the screens show for `Cc1cccc(NC(=O)CCNS(=O)(=O)c2ccc(Cl)cc2)c1`?
Glioma ERSR ind: 0%; D1 antag: 0; D1 agonist: 1; D1 potentiator: -3; TRHR ag: 0; TRHR enhancer: 20

What do the screens show for `CN(CC(=O)Nc1ccc(C#N)cc1)Cc1ccc(Cl)c(Cl)c1`?
Glioma ERSR ind: -8%; D1 antag: -4; D1 agonist: 4; D1 potentiator: -10; TRHR ag: 0; TRHR enhancer: 12

What do the screens show for `O=[N+]([O-])c1ccccc1-c1ccc(CN2CCN(c3ccccc3)CC2)o1`?
Glioma ERSR ind: -2%; D1 antag: -33*; D1 agonist: 0; D1 potentiator: -9; TRHR ag: 0; TRHR enhancer: -5

Assay outcomes (PubChem BioAssay)
